IL1B secr inh: qHTS for Inhibitors of Inflammasome Signaling: IL-1-beta AlphaLISA Primary Screen; AID 743279, 2014; 4.7% of 360,000 active; activity change, % at 57.5 µM; THP-1 LPS/ATP IL-1B secretion, AlphaLISA, 16 h; active compounds read low; in the data active = activity change below about -50%; inconclusive = mostly about -30% to -49%
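Secreted IL-1B measured by AlphaLISA bead assay after 16 h compound exposure of THP-1 cells; compounds (final up to 57.5 uM) added 1 h before LPS (250 ng/mL) and ATP (1.25 mM) stimulation; lower signal means less secretion.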
HT1080-NT tox: qHTS for induction of synthetic lethality in tumor cells producing 2HG: qHTS for the HT-1080-NT fibrosarcoma cell line | 1.6% of 360,000 active | HT-1080-NT fibrosarcoma viability, CellTiter-Glo ATP luminescence, 48 h | AID 686970, 2013 | Potency, µM (titrated, usually from 46.1 µM), actives largely listed as cytotoxic;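 note: NT is the 2HG producing partner of a matched IDH1 knockdown line; nearly all actives have a fitted effect of over 55% in size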
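Toxicity toward the 2HG-producing NT line was scored as %Activity, normalised to DMSO and no-cell wells, from CellTiter-Glo luminescence after 48 hours' treatment.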
TDP1 cell noCPT: qHTS for Inhibitors of human tyrosyl-DNA phosphodiesterase 1 (TDP1): qHTS in cells in absence of CPT | 15% of 420,000 active | Potency, µM (doses to about 46.2 µM), usual class: inhibitors | DT40 Tdp1-/- hTDP1 cells, no CPT, ATP luminescence, 48 h; note: nearly all actives have a fitted effect of over 55% in size
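Readout: luminescence from CellTiter-Glo after 30 min in the dark at RT. Cells: DT40 Tdp1-/- with stable hTDP1, 400/well. Exposure: compounds alone, ≥48 hr, 37 °C.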
DT40 TDP1 CPT: qHTS for Inhibitors of human tyrosyl-DNA phosphodiesterase 1 (TDP1): qHTS in cells in presence of CPT | chicken DT40 Tdp1-/-;hTDP1 cells + 20 nM CPT, ATP luminescence, 48 h | Potency, µM (titrated, usually from 46.2 µM), hits mostly inhibitors | 12% of 420,000 active | AID 686979, 2013; note: nearly all actives have a fitted effect of over 55% in size
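Cell growth measured by CellTiter-Glo luminescence after a minimum 48 h, 37 C compound exposure with 20 nM CPT in Tdp1-knockout DT40 cells stably expressing hTDP1, seeded 400/well; qHTS titration format.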
uPA surface inh: qHTS for Inhibitors of Cell Surface uPA Generation; cell surface uPA generation assay, qHTS; Potency, µM (series often up to 38.3 µM), usual class: inhibitors; 0.31% of 330,000 active; AID 540303, 2011; active = well fitted inhibition curve with a large enough effect; inconclusive = small, poorly fitted or top-dose-only effect; inactive = no such curve, though single readings can be large or run the other way; tested in mouse RAW 264.7 cells; note: nearly all actives have a fitted effect of over 55% in size
HT1080 IDH1KD tx: qHTS for induction of synthetic lethality in tumor cells producing 2HG: qHTS for the HT-1080-IDH1KD cell line. HT-1080 IDH1 knockdown viability, ATP luminescence, 48 h. Potency, µM (top dose mostly 46.1 µM), actives largely listed as cytotoxic. 2% of 360,000 active. AID 686971, 2013
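Knockdown cells (IDH1KD HT-1080) received compounds 2 h after plating at 750 cells/well and were kept 48 h at 37 °C in 5% FBS RPMI. A CellTiter-Glo luminescence read gave % activity for curve fitting.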
Of the large screens only hits and unclear results are named; the others gave an inactive call. A selection: hits, their analogues and other compounds. The true share with any hit is near 19%. Unless noted, calls come from the whole dose curve; as a rule, active = well fitted curve in the direction sought with a large enough effect; inconclusive = small, poorly fitted or top-dose-only effect, or another doubt; inactive = no such curve, though single readings can be large; an effect the other way counts as inactive or inconclusive.

CC1Cc2ccccc2N1C(=O)CN(C)CC(=O)Nc1ccc(OC(F)(F)F)cc1 (configuration not stated)	TDP1 cell noCPT inconclusive, DT40 TDP1 CPT 15µM
CCOC(=O)c1c(NC(=O)c2nn(CC)cc2Br)sc(C)c1C	TDP1 cell noCPT inconclusive, DT40 TDP1 CPT 16µM
CCn1cc(C(=O)NCCCN2CC(C)CC(C)C2)c(=O)c2cc(S(=O)(=O)N(C)C)ccc21 (configuration not stated)	uPA surface inh inconclusive
CC(=O)NCC(=O)N1CCCC(C(=O)c2ccc(-c3ccccc3)c(F)c2)C1 (configuration not stated)	HT1080-NT tox inconclusive
O=[N+]([O-])c1ccc(CN2CCN(c3nc4ccccc4s3)CC2)cc1	none
O=C(CCCN1CCN2CCCC2C1)c1ccc(F)cc1 (configuration not stated)	none (no result: IL1B secr inh, HT1080-NT tox, uPA surface inh, HT1080 IDH1KD tx)
Cc1cccc2cc(CN(CCCN(C)C)C(=S)NCCc3ccccc3)c(=O)[nH]c12	IL1B secr inh -51, TDP1 cell noCPT 16µM, DT40 TDP1 CPT 21µM
Cc1ccc2nc3n(c(=O)c2c1)-c1cc2ccccc2cc1C(=O)NC3CC(C)C (configuration not stated)	TDP1 cell noCPT 16.4µM, DT40 TDP1 CPT 16.4µM (no result: uPA surface inh)
COc1ccc(-n2c(=O)c3c(c4cc(OC)ccc4n3C)n(Cc3c(F)cccc3Cl)c2=O)cc1	none (no result: IL1B secr inh, HT1080-NT tox, uPA surface inh, HT1080 IDH1KD tx)
Cc1occc1C(=O)Nc1cccc(-c2nc(CNC(=O)c3ccc4ccccc4n3)c(C)o2)c1	TDP1 cell noCPT 6.5µM, DT40 TDP1 CPT 8.2µM (no result: IL1B secr inh, HT1080-NT tox, uPA surface inh, HT1080 IDH1KD tx)
Cc1c(Cl)ccc2c(C(=O)NCCCn3nccc3C)cc(-c3ccccn3)nc12	TDP1 cell noCPT inconclusive, DT40 TDP1 CPT 21µM
Cc1cccc(N(Cc2ccccc2)C(=O)c2cc(S(=O)(=O)N3CCOCC3)ccc2Cl)c1	IL1B secr inh inconclusive, TDP1 cell noCPT 15µM, DT40 TDP1 CPT 15µM
COc1ccc(NC(=O)CN(C)CC(=O)NC(=O)NC2CCCCC2)cc1	TDP1 cell noCPT inconclusive
COc1ccc(/C=C/C(=O)O/N=C(\N)c2ccccc2)cc1OC	none
COc1ccc(C(=O)CN2C(=O)c3ccccc3S2(=O)=O)cc1	none
Cc1c(NS(=O)(=O)c2cc(C(=O)N(C)Cc3ccccc3)ccc2Cl)c(=O)n(-c2ccccc2)n1C	TDP1 cell noCPT inconclusive, DT40 TDP1 CPT inconclusive
CCOC(=O)c1sc(NC(=O)C(C)(C)C)cc1C	uPA surface inh 11µM
COc1ccc(NC(=O)Nc2ccc(Cc3ccncc3)cc2)c(OC)c1	IL1B secr inh -51
Oc1ccc(Cl)cc1/C=C/c1ccc2cccc(O)c2n1	HT1080-NT tox inconclusive, TDP1 cell noCPT 26µM, DT40 TDP1 CPT inconclusive, HT1080 IDH1KD tx 21µM
O=C(c1cc(COc2ccc(F)c(F)c2)on1)N1CCN(C2CCCCC2)C(=O)C1	TDP1 cell noCPT 23µM, DT40 TDP1 CPT inconclusive
Cn1cnnc1Sc1nc([N+](=O)[O-])nn1C	none
C=CC[C@@H](CC(=O)OC(C)(C)C)C(=O)OC[C@@H]1CCCN1C(=O)[C@@H](CC=C)CC(=O)N(CCO)Cc1ccccc1	IL1B secr inh -55, TDP1 cell noCPT inconclusive, DT40 TDP1 CPT inconclusive, HT1080 IDH1KD tx inconclusive
Cc1c(Cl)cccc1-n1ncc(C(=O)Nc2ccc(F)cc2F)c1C1CCN(C(=O)OC(C)(C)C)CC1	TDP1 cell noCPT 15µM, DT40 TDP1 CPT inconclusive (no result: IL1B secr inh, HT1080-NT tox, uPA surface inh, HT1080 IDH1KD tx)
NCCCC[C@H]1CN=C(N)N1CCc1cccc2ccccc12	none
CCC(=O)N1CCc2cc(S(=O)(=O)NCCC(=O)Nc3ccc(OC)c(Cl)c3)ccc21	DT40 TDP1 CPT inconclusive (no result: IL1B secr inh, HT1080-NT tox, uPA surface inh, HT1080 IDH1KD tx)
CCN1CC(CN(C)Cc2nc(Cc3ccccc3)no2)CC1=O (configuration not stated)	none
C/C(=N\Nc1nc(-c2ccccn2)nc2ccccc12)c1ccc(F)cc1	TDP1 cell noCPT 5.8µM, DT40 TDP1 CPT 2.6µM, HT1080 IDH1KD tx inconclusive
COc1ccccc1CN(C)C[C@@H]1OCc2cnnn2CCCC(=O)N([C@@H](C)CO)C[C@H]1C	none (no result: uPA surface inh)
CCCCn1c(-c2cccc(F)c2)nc2c1c(=O)[nH]c(=O)n2CC(C)C	TDP1 cell noCPT inconclusive
CN(C)c1nc(SCC(=O)Nc2ccc(Cl)c(Cl)c2)nc(N2CCOCC2)n1	TDP1 cell noCPT 23µM
Cc1ccc(-c2nnc(SCC(N)=O)n2C)cc1	none
Cc1ccc(S(=O)(=O)Nc2ccc(O)c3ccccc23)c(C)c1	IL1B secr inh -81, HT1080-NT tox 29µM, TDP1 cell noCPT 5.2µM, DT40 TDP1 CPT 3.7µM, HT1080 IDH1KD tx inconclusive
COc1ccc(NC(=S)N/N=C/c2ccc(F)c(F)c2)cc1	HT1080-NT tox inconclusive, TDP1 cell noCPT inconclusive, DT40 TDP1 CPT inconclusive, HT1080 IDH1KD tx 21µM
N#Cc1sc(C(N)=O)c(-c2ccccc2)c1-c1ccccc1	none
C=C1C(=O)C23CCC4C(C)(C(=O)OC)CCCC4(C)C2CCC1(O)C3 (configuration not stated)	IL1B secr inh -103, HT1080-NT tox 9.2µM, TDP1 cell noCPT 0.52µM, DT40 TDP1 CPT 0.65µM, HT1080 IDH1KD tx 2.3µM
CCN(CC)Cc1cc(O)c(CN(CC)CC)cc1O	TDP1 cell noCPT 4.11µM, DT40 TDP1 CPT 6.51µM
CCOc1ccc(S(=O)(=O)N2CCOCC2)cc1NC(=O)C1CCC1	none
COC(=O)c1cc(CNC(=O)c2ccc3ccccc3n2)cc(NC(=O)c2cccc(OC)c2)c1	none (no result: IL1B secr inh, HT1080-NT tox, uPA surface inh, HT1080 IDH1KD tx)
Cc1ccc(S(=O)(=O)N2CCC(C(=O)OCCOc3cccc(C)c3)CC2)cc1	none

High-throughput results: PubChem, National Center for Advancing Translational Sciences (NCATS)
